Test results: PubChem BioAssay (NCI)
The panel holds about 83,000 compounds, 20% with a hit somewhere; the sample as a whole holds those more often.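 A percent growth of 40 corresponds to 60% growth inhibition; 0 means no net growth; -100 means all cells died. Active threshold: below 10.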 Values without a mark were called inactive. Active and inactive are the calls of the source.

Legend:
Test in all cases: NCI-60 one-dose screen, 48 h (100 = growth as untreated, 0 = no growth, -100 = all killed)
Conditions in all cases: 10 µM unless noted
NCI-H23 lung = test system: NCI-H23 lung
NCI-H226 lung = test system: NCI-H226 lung
NCI-H322M lung = test system: NCI-H322M lung
HOP-62 NSCLC = test system: HOP-62 NSCLC
NCI-H460 lung = test system: NCI-H460 lung
HOP-92 NSCLC = test system: HOP-92 NSCLC
NCI-H522 lung = test system: NCI-H522 lung
A549/ATCC NSCLC = test system: A549/ATCC NSCLC
786-0 renal = test system: 786-0 renal
COLO 205 colon = test system: COLO 205 colon
DU-145 prostate = test system: DU-145 prostate
MALME-3M melanoma = test system: MALME-3M melanoma
MDA-MB-231 breast = test system: MDA-MB-231 breast
RXF 393 renal = test system: RXF 393 renal
SF-268 CNS = test system: SF-268 CNS
SF-295 CNS = test system: SF-295 CNS
UACC-257 melanoma = test system: UACC-257 melanoma
M14 melanoma = test system: M14 melanoma
SF-539 CNS = test system: SF-539 CNS
K-562 leukemia = test system: K-562 leukemia

SMILES | growth (NCI-H23 lung) | growth (NCI-H226 lung) | growth (NCI-H322M lung) | growth (HOP-62 NSCLC) | growth (NCI-H460 lung) | growth (HOP-92 NSCLC) | growth (NCI-H522 lung) | growth (A549/ATCC NSCLC) | growth (786-0 renal) | growth (COLO 205 colon) | growth (DU-145 prostate) | growth (MALME-3M melanoma) | growth (MDA-MB-231 breast) | growth (RXF 393 renal) | growth (SF-268 CNS) | growth (SF-295 CNS) | growth (UACC-257 melanoma) [%] | growth (M14 melanoma) | growth (SF-539 CNS) | growth (K-562 leukemia)
Cn1c(=O)c2[nH]c(C3CC=CCC3)nc2n(C)c1=O (centres undefined) | 98.2% | 103% | 102% | 90.5% | 109% | 70.1% | 98% | 106% | 105% | 97.4% | 101% | 107% | 94.6% | 115% | 96% | 89.5% | 116 | 111% | – | –
CC(=O)Oc1cccc(S(=O)(=O)n2cc(C(=O)C(=O)Nc3ccncc3)c3ccccc32)c1 | 62.6% | 73.6% | 92.3% | 87.2% | 82.1% | 70.5% | 63.9% | 72.7% | 91.2% | 100% | 104% | 90.4% | 66.1% | 90.8% | 103% | 58.5% | 93.9 | 102% | 86.7% | –
O=C(O)/C=C/C(=O)c1ccc(Cl)cc1 | 116% | 113% | 104% | 112% | 112% | 119% | 80.4% | 95.3% | 105% | 120% | 109% | 110% | 122% | 125% | 96.6% | 123% | 93.2 | 101% | 107% | –
Cc1ccc(-c2cc3nc(-c4ccccc4)nc(C(Cl)Cl)n3n2)cc1 | 30.3% | 70.9% | -85.9% (active) | -60.1% (active) | -48% (active) | -81.5% (active) | 95.4% | -58.1% (active) | -79.3% (active) | -66.1% (active) | -93.9% (active) | -3.1% (active) | -49.7% (active) | – | -56.6% (active) | -69.8% (active) | 18.3 | 96.2% | -60.4% (active) | 20.2%
C=C1C(=O)O[C@H]2[C@H]1CC/C(COC(=O)NCc1ccccc1OC)=C\CC[C@@]1(C)O[C@@H]21 | 73.6% | 55.6% | 93.2% | 77.1% | 59.2% | 32.6% | -73.6% (active) | 71.6% | 7.8% (active) | -35.2% (active) | 20.1% | 68.8% | 46.2% | 10% | 53.1% | – | – | 33% | 28.7% | –
O=S(=O)(c1ccc(OCCO)cc1)c1ccc(OCCO)cc1 | 106% | 106% | 91.8% | 114% | 104% | 87.2% | 82.7% | 101% | 112% | 132% | – | 98.6% | 112% | 119% | 122% | 118% | 85.7 | 102% | 110% | 101%
COc1ccc(-c2ccc(-c3ccc(-c4ccc(C(=N)N)cc4)s3)s2)cc1OC | 88.7% | 96.7% | 111% | 86% | 97.7% | 33.1% | 99.9% | 43.1% | 93% | -14.7% (active) | 36.4% | 92.6% | 80.2% | – | 87.1% | 99.7% | 103 | 99% | 88.9% | -50% (active)
O=[N+]([O-])c1ccc(/C=C/C2(CCl)OCCO2)cc1 | 90.9% | 101% | 152% | 116% | 117% | 84.2% | -15.3% (active) | 105% | 85.6% | 107% | 114% | – | 114% | 104% | 115% | – | 93.6 | 95.2% | 104% | 65.7%
N#Cc1ccc(N2Cc3ccccc3OC3=C2C(=O)c2c(O)ccc(O)c2C3=O)cc1 | 14.2% | 10.4% | 66.8% | 16% | 46.9% | -66.2% (active) | -75.6% (active) | 72.9% | -42.9% (active) | -69.3% (active) | -91.8% (active) | -56.4% (active) | -8.93% (active) | -50.5% (active) | 7.68% (active) | – | – | -41.9% (active) | -17.5% (active) | –
c1ccc(-c2nc(N3CCNCC3)c3nc(-c4ccccc4)oc3n2)cc1 | -56.6% (active) | -61.3% (active) | 82% | -78.2% (active) | -73.7% (active) | 42% | -82.1% (active) | -77.2% (active) | -98.7% (active) | -84% (active) | -63.2% (active) | 91.8% | -81% (active) | – | 36.1% | 91.2% | 105 | 99.7% | -40% (active) | -10.7% (active)
O=C(CSC1CCc2ccccc21)N/N=C/c1ccccc1O (centres undefined) | 55.5% | 67.7% | 22.6% | 47.5% | 30.9% | 77.4% | 7.47% (active) | 48.2% | 66.6% | 45.7% | 52.8% | 53.3% | 45.2% | 75.1% | 39.5% | – | – | 47.4% | 54.7% | –
N#Cc1c(Nc2ccccc2)nc2n(c1=O)-c1ccccc1Sc1ccccc1-2 | 88.5% | 84.4% | 90.7% | 98.8% | 90.7% | 58.7% | 75.2% | 78.8% | 90.2% | 84.1% | 90% | – | 63.7% | 82.2% | 85.3% | 84% | 105 | 95.1% | 84.4% | 57.6%
CC(O)CN1CCCCC1 (centres undefined) | 100% | 106% | 111% | 122% | 104% | 111% | 88.8% | 105% | 105% | 111% | 117% | 112% | 105% | 108% | 101% | 104% | 104 | 105% | 111% | –
